Measurements as given in PubChem BioAssay (NCATS).
Several values for one entry are separate records, joined by “and”; a condition that tells them apart may be missing. Identical values can stand only once. Results filed as inconclusive are left out. Activity calls are given as the source filed them. Unless noted, the call rests on the fitted dose curve; in most records, active means well fitted curve in either direction with a large enough effect (not every such curve was filed as active); inconclusive means small, poorly fitted or top-dose-only effect, or another doubt; inactive means flat fitted curve, though single readings scatter.

Tests used:
[1] = AP1 Signaling Pathway (AID 357); details: ME-180 AP-1-bla reporter, EGF-induced, beta-lactamase ratio, 5 h;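 further: ME-180 reporter cells stimulated with EGF at its EC50 level; on the % scale 0 is the no-effect control and ±100 the full control effect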
In short: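 Beta-lactamase reporter under AP-1 response element, ME-180 background. Stimulus: EC50 EGF. Compound exposure 5 h, 37 °C. Detection: CCF4, 2.5 h RT, 460/530 nm. Values: AC50 from titration.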

[2] = molecular target: Cytochrome P450 1A2 (Homo sapiens) (UniProt P05177); test: p450-cyp1a2 (AID 410; calls by dose curve; further: potency means the concentration at half of the fitted maximal effect;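 on activity change, negative = inhibition: -100% = full effect of reference inhibitor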)
Sequence of Cytochrome P450 1A2 (Homo sapiens) (P05177 whole entry, looked up): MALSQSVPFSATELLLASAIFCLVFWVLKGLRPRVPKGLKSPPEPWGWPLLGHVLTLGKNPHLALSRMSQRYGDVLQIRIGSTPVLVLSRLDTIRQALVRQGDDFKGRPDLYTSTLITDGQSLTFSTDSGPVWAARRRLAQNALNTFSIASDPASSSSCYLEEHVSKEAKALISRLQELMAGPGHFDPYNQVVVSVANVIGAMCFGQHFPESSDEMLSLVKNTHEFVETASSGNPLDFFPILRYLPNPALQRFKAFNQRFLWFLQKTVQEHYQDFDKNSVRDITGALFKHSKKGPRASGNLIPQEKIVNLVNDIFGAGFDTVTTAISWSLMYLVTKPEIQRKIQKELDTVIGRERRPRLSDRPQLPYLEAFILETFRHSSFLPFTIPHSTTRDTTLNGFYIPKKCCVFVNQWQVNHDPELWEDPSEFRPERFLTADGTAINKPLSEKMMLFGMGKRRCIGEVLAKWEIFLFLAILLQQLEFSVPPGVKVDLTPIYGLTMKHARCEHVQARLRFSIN
In short: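 20nM CYP1A2, 100uM Luciferin-ME (=Km), 100mM KPO4; cpd 10 min RT; +NADPH regen, 60 min RT; stop/detect 20 min; luminescence. Normalized to furafylline 57 uM = full inhibition.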

[3] = NFAT Signaling Pathway (AID 444); details: Jurkat NFAT-bla M1, carbachol, beta-lactamase ratio, 5 h;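 further: carbachol stimulus at about its EC50 of 1 µM final; on the % scale 0 is the no-effect control and ±100 the full control effect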
In short: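 Jurkat cells with NFAT-driven β-lactamase reporter and co-expressed M1 receptor, stimulated with carbachol (final 1 uM, ~EC50), compound titration, 5 h at 37 °C. CCF4 loaded 1 h at RT; 460/530 nm ratio gave %activity and AC50.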

[4] = molecular target: Glucocorticoid receptor (Homo sapiens) (UniProt P04150); test: GR-GFP Redistribution (AID 450;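 active means compounds whose dose series gives a full or clear partial fitted curve of increased nuclear translocation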; further: potency means the concentration at half of the fitted maximal effect); details: U2OS GR-GFP nuclear translocation, laser cytometry, 2 h
Sequence of Glucocorticoid receptor (Homo sapiens) (P04150 whole entry, looked up, the tested form may be a part): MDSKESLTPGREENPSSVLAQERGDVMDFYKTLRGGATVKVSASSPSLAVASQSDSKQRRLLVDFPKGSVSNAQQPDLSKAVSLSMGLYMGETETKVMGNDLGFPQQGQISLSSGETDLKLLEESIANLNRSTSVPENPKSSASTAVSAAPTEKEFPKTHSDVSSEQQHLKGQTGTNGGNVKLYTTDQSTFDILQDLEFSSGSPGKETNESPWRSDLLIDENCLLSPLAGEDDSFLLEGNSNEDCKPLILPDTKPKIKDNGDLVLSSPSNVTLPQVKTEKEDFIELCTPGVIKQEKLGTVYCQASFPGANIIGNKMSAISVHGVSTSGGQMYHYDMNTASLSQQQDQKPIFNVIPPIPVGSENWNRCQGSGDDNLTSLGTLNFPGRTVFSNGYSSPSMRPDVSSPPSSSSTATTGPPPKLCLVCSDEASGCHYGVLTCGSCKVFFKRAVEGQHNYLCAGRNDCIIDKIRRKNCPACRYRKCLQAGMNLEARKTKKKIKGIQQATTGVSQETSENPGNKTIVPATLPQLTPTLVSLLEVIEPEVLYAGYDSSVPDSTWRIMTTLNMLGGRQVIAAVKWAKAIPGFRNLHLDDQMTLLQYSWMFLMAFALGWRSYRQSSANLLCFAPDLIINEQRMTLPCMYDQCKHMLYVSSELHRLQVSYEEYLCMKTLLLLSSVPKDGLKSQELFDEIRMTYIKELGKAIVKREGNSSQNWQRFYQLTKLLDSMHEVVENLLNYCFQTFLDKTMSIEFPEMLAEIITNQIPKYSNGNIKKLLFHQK

[5] = molecular target: Glucocorticoid receptor (Homo sapiens) (UniProt P04150); test: GR-EFC Redistribution (AID 451; calls by dose curve; further: potency means the concentration at half of the fitted maximal effect); details: CHO-K1 GR-EFC translocation, beta-gal luminescence, 2 h
In short: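 CHO-K1 cells expressing nuclear EA and GR-ED fragments of b-gal; compounds titrated up to 46 uM final, 2 h at 37 C. GR nuclear translocation read as complemented b-gal luminescence after 1 h RT detection.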

[6] = molecular target: Mitogen-activated protein kinase 10 (Mus musculus) (UniProt Q61831); test: JNK3 AlphaScreen Assay (AID 530);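 further: kinase came from lysate of stimulated human HepG2 cells; signal reports phosphorylation of biotinylated GST-cJun 1-79 at Ser73 with 10 µM ATP; on the % scale 0 is the no-effect control and ±100 the full control effect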
In short: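 HepG2 lysate (IL-1b/TNFa pre-activated) + biotin-GST-cJun 1-79 + anti-pSer73 cJun; cpd titration, 15 min RT; ATP 10 uM start; Tris pH 7.6, MgCl2, DTT, vanadate; beads in EDTA buffer; AlphaScreen.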

[7] = molecular target: 3',5'-cyclic-AMP phosphodiesterase 4B (Homo sapiens) (UniProt Q07343); test: qHTS Assay for Inhibitors of PDE-IV (AID 607; active means well fitted activation curve with a large enough effect in the main read-out, with a control signal flat, not every such curve was filed as active; further: % of control where 0% means no effect)
Sequence of 3',5'-cyclic-AMP phosphodiesterase 4B (Homo sapiens) (Q07343 whole entry, looked up): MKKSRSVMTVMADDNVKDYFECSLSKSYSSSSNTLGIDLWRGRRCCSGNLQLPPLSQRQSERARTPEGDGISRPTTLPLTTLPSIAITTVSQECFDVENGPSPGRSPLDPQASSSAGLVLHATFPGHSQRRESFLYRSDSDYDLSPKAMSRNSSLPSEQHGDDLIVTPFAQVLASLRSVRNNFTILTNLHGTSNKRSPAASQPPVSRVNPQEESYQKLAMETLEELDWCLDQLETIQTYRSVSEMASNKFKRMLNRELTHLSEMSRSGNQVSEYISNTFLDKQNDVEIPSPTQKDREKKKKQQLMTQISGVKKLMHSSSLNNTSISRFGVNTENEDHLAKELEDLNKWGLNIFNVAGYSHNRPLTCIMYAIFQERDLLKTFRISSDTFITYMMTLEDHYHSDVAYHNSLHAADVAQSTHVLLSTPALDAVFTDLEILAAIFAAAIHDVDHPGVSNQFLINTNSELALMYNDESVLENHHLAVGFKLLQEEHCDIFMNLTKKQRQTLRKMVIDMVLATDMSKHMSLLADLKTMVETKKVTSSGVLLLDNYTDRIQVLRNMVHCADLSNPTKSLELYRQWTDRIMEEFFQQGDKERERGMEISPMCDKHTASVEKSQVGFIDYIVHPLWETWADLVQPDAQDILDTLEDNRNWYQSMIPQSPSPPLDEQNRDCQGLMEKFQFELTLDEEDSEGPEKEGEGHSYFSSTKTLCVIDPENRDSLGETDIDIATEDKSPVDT
In short: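 The readout is membrane depolarisation from a cAMP-sensing CNG channel, detected with a potential dye at ex 535/em 590. Cells were HEK293-derived (endogenous PDE-IV) at 1000 cells/well, titrated up to 22.9 uM final.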

[8] = Stat Signaling Pathway (AID 446); details: ME-180 (cervical carcinoma) SIE beta-lactamase reporter, IL-6 stimulated, 5 h; at 17.2 µM (top of the series) unless noted;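 further: ME-180 cervical cancer cells given 40 pM IL-6 alongside compound; SIE-controlled beta-lactamase reporter measured as 460/530 nm FRET emission ratio; on the % scale 0 is the no-effect control and ±100 the full control effect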
In short: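 Emission at 460 and 530 nm (excitation 405 nm) reports SIE-controlled beta-lactamase in ME-180 cells. Cells received compound with 40 pM IL-6 for 5 hrs at 37 C; data scaled between 300 pM IL-6 and 125 nM JAK-inhibitor controls.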

[9] = Cell Viability - BJ (AID 421; calls by dose curve;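 further: potency means the concentration at half of the fitted maximal effect; cells exposed to compound for 40 hours at 37 °C before readout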); details: BJ fibroblast viability, qHTS
In short: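 Cytotoxicity in human BJ foreskin fibroblasts is scored as loss of cellular ATP after a 40-hour exposure, measured by luciferase luminescence. Controls are DMSO and 100 uM tamoxifen.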

[10] = Cell Viability - Jurkat (AID 426;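 active means dose-dependent loss of cell ATP signal giving a full or clear fitted curve, ranked by lower potency value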;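 further: potency means the concentration at half of the fitted maximal effect; cells exposed to compound for 40 hours at 37 °C before ATP read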); details: qHTS
In short: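 Luminescent ATP read-out (CellTiter-Glo, 20 min at room temperature) after 40 hr compound exposure at 37 °C of Jurkat E6-1 cells, 5000/well. Decreased ATP taken as cytotoxicity; AC50 from standard Hill equation.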

[11] = Cell Viability - Hek293 (AID 427;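 active means compounds whose dose-response curve shows a full or clear partial loss of cell viability, called from curve shape rather than a numeric limit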;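 further: potency means the concentration at half of the fitted maximal effect; cells exposed to compound for 40 hours at 37 °C before reading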); details: qHTS
In short: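 qHTS, human embryonic kidney (adenovirus-transformed) cells; 40 hr cpd, 37 °C; CellTiter-Glo ATP luminescence. Norm: DMSO = 0, 100 uM tamoxifen = 100% inhibition. Hill-fit AC50.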

[12] = Cell Viability - HepG2 (AID 433; calls by dose curve;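 further: potency means the concentration at half of the fitted maximal effect; potency for ATP loss meaning cytotoxicity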); details: qHTS
In short: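 Read-out is luciferase-based quantitation of cellular ATP as a measure of viable HepG2 cells after 40 h treatment at 37 °C. Signal decrease is scaled between DMSO-only and 100 uM tamoxifen controls, with AC50 fitted by the Hill equation.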

[13] = Cell Viability - SK-N-SH (AID 435; calls by dose curve; further: potency means the concentration at half of the fitted maximal effect); details: SK-N-SH neuroblastoma cell viability qHTS
In short: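 Luminescent ATP signal served as the viability read-out after 40 hours of compound treatment of human neuroblastoma SK-N-SH cells. Concentration-response data, scaled between DMSO and 100 uM tamoxifen, gave AC50 values by standard Hill modeling.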

[14] = Cell Viability - N2a (AID 540; active means well fitted curve in the direction sought with a large enough effect; an effect the other way counts as inactive or inconclusive;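 further: plate controls were DMSO alone for no effect and tamoxifen control for full effect; nearly all actives have a fitted effect of over 45% in size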); details: N2a mouse neuroblastoma cell viability; activity change, negative = cytotoxicity: at 92.2 µM (top of the series)
In short: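 N2a mouse neuroblastoma, 1500 cells/well, 5 hr settle; compound 40 hr, 37 °C; CellTiter-Glo 20 min RT; luminescence; Hill-fit AC50.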

[15] = Cell Viability - NIH 3T3 (AID 541; active means well fitted curve in the direction sought with a large enough effect; an effect the other way counts as inactive or inconclusive;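 further: plate controls were DMSO alone for no effect and tamoxifen positive control for full effect; nearly all actives have a fitted effect of over 25% in size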); details: NIH 3T3 cell viability, qHTS; activity change, negative = cytotoxicity: at 92.2 µM (top of the series)
In short: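 qHTS format; 40 hr compound exposure, 37 °C; CellTiter-Glo luminescence (cellular ATP) read-out after 20 min at RT. Decrease in ATP = cytotoxicity; AC50 from standard Hill fit.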

[16] = Cell Viability - H-4-II-E (AID 543; active means well fitted curve in the direction sought with a large enough effect; an effect the other way counts as inactive or inconclusive; further: on the % scale 0 is the no-effect control and ±100 the full control effect; nearly all actives have a fitted effect of over 35% in size)
In short: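 qHTS, rat hepatoma H-4-II-E, 1500 cells/well; 40 hr compound exposure, 37 °C; CellTiter-Glo ATP luminescence after 20 min RT; AC50 by standard Hill fit.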

[17] = Cell Viability - SH-SY5Y (AID 544; active means well fitted curve in the direction sought with a large enough effect; an effect the other way counts as inactive or inconclusive;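 further: 0% = DMSO alone and -100% = 100 µM tamoxifen; nearly all actives have a fitted effect of over 55% in size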); details: SH-SY5Y neuroblastoma cell viability; viability change, negative = cytotoxic: at 92.2 µM (top of the series)
In short: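 SH-SY5Y, 1500 cells/well, 5 hr pre-incubation 37 °C; cpd 40 hr 37 °C; CellTiter-Glo 20 min RT; luminescence (ATP) read. qHTS concentration-response, Hill fit → AC50. Tamoxifen, doxorubicin as positive controls.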

[18] = Cell Viability - Renal Proximal Tubule (AID 545; active means well fitted curve in the direction sought with a large enough effect; an effect the other way counts as inactive or inconclusive;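 further: 0% = DMSO only and -100% = 100 µM tamoxifen; nearly all actives have a fitted effect of over 40% in size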)
In short: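 Luminescent ATP signal (CellTiter-Glo) served as the viability read-out after 40 hr compound exposure of freshly isolated rat proximal tubule cells at 37 °C. Concentration-dependent ATP loss was fitted with the Hill equation to give AC50.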

[19] = Cell Viability - Mesenchymal (AID 546; active means well fitted curve in the direction sought with a large enough effect; an effect the other way counts as inactive or inconclusive;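 further: cells exposed to compound for 40 hours before reading; 0% = DMSO only and -100% = 100 µM tamoxifen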)
In short: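 Human renal mesenchymal cells (glomerulus-derived), 1000 cells/well, 5 hr 37 °C pre-incubation; compound 40 hr, 37 °C; CellTiter-Glo, 20 min RT; luminescence; AC50 via Hill equation.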

[20] = Cellular Toxicity (caspase-3) Jurkat (AID 655; active means well fitted curve in the direction sought with a large enough effect; an effect the other way counts as inactive or inconclusive;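 further: cells exposed to compound for 16 h at 37 °C before reading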)
In short: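 5000 Jurkat cells/well; compound 16 hr, 37 °C; Caspase-Glo 3/7 added, 20 min RT; luminescence read. Norm: DMSO = 0%, tamoxifen 100 uM = 100%. AC50, Hill model.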

[21] = at 17.2 µM (top of the series) unless noted

CNNCc1ccc(C(=O)NC(C)C)cc1
inactive: activity change, negative = inhibition [1, 21] -1.4% | activity change, negative = inhibition [3, 21] -25.9% | Potency [4] > 20.6 µM | Potency [5] > 20.6 µM | Potency [6] | outcome [7]
active: Potency [2] 1.58 µM

N[C@@H](Cc1ccc(O)c(O)c1)C(=O)O
inactive: activity change, negative = inhibition ([1]; at 17.2 µM (top of the series)) -2.87% | activity change, negative = inhibition ([1]; at 38 µM (top of the series)) -2.2% | Potency [2] | activity change, negative = inhibition ([3]; at 17.2 µM (top of the series)) 1.41% | activity change, negative = inhibition ([3]; at 38 µM (top of the series)) 18.2% | activity, negative = inhibition [8] 4.83% | Potency [4] > 46 µM and > 20.6 µM | Potency [5] > 46 µM and > 20.6 µM | Potency [6] | outcome [7]

Cc1nnc(NS(=O)(=O)c2ccc(N)cc2)s1
inactive: activity change, negative = inhibition [1, 21] 7.08% and 5.89% | Potency [2] | Potency [9] > 92 µM | Potency [10] > 92 µM | Potency [11] > 92 µM | Potency [12] > 92 µM | Potency [13] > 92 µM | activity change, negative = inhibition [3, 21] 16.1% and -9.52% | activity, negative = inhibition [8] 0.539% and 1.42% | Potency [6] | Potency [14] | activity change, negative = cytotoxicity [15] -22.7% | Potency [16] | Potency [17] | Potency [18] | Potency [19] | outcome [7] | outcome [20]

Cc1cccc(Nc2ccncc2S(=O)(=O)NC(=O)NC(C)C)c1
inactive: activity change, negative = inhibition [1, 21] -9.3% | Potency [2] | activity change, negative = inhibition [3, 21] -2.46% | activity, negative = inhibition [8] -16.6% | Potency [4] > 20.6 µM | Potency [5] > 20.6 µM | Potency [6]

CCCOc1ccc(C(=O)OCCN(CC)CC)cc1N
active: Potency [2] 5.01 µM
inactive: activity change, negative = inhibition [1, 21] 5.39% | activity change, negative = inhibition [3, 21] -19.1% | activity, negative = inhibition [8] 1.44% | Potency [4] > 20.6 µM | Potency [5] > 20.6 µM | Potency [6] | outcome [7]

CCc1cc(C(N)=S)ccn1
inactive: activity change, negative = inhibition [1, 21] -4.73% | Potency [9] > 92 µM | Potency [10] > 92 µM | Potency [11] > 92 µM | Potency [12] > 92 µM | Potency [13] > 92 µM | activity change, negative = inhibition [3, 21] 5.86% | activity, negative = inhibition [8] -6.82% | Potency [4] > 20.6 µM | Potency [5] > 20.6 µM | Potency [6] | Potency [14] | activity change, negative = cytotoxicity [15] -7.33% | Potency [16] | Potency [17] | Potency [18] | Potency [19] | outcome [7] | outcome [20]

CCOC(=O)c1ccc(OC(=O)CCCCCN=C(N)N)cc1
inactive: activity change, negative = inhibition [1, 21] 1.04% | activity, negative = inhibition [8] -23.2% | Potency [6] | outcome [7]
active: Potency [2] 12.6 µM and 15.8 µM

CC1=NN(c2ccccc2)C(=O)C1
active: Potency [2] 12.6 µM
inactive: activity change, negative = inhibition [1, 21] -7.19% | Potency [9] > 92 µM | Potency [10] > 92 µM | Potency [11] > 92 µM | Potency [12] > 92 µM | Potency [13] > 92 µM | activity change, negative = inhibition [3, 21] 9.94% | activity, negative = inhibition [8] -2.54% | Potency [4] > 46 µM and > 20.6 µM | Potency [5] > 46 µM | Potency [6] | Potency [14] | activity change, negative = cytotoxicity [15] -5.02% | Potency [16] | Potency [17] | Potency [18] | Potency [19] | outcome [7] | outcome [20]

CCn1cc(C(=O)O)c(=O)c2cc(F)c(N3CCNCC3)nc21
inactive: activity change, negative = inhibition [1, 21] -5.75% and 5.53% | Potency [2] | activity change, negative = inhibition [3, 21] -11.9% and 9.94% | activity, negative = inhibition [8] 4.75% and 1.14% | Potency [6] | outcome [7]

NNC(=O)c1ccncc1
inactive: activity change, negative = inhibition [1, 21] 11.8% and 7.05% | Potency [9] > 92 µM | Potency [10] > 92 µM | Potency [11] > 92 µM | Potency [12] > 92 µM | Potency [13] > 92 µM | activity change, negative = inhibition [3, 21] -9.4% and 6.65% | activity, negative = inhibition [8] 3.44% and 12.3% | Potency [4] > 20.6 µM | Potency [5] > 20.6 µM | Potency [6] | Potency [14] | activity change, negative = cytotoxicity [15] -5.93% | Potency [16] | Potency [17] | Potency [18] | Potency [19] | outcome [7] | outcome [20]
active: Potency [2] 6.31 µM
